Our source for the Potency values is PubChem BioAssay AID1345085 (National Center for Advancing Translational Sciences (NCATS), 2018).

For this experiment, the system named is C33A. The experiment is described as follows: Confirmatory qHTS for gynecologic anti-cancer compounds from libraries of approved drugs and bioactive compounds. Also: nearly all actives have a fitted effect of over 55% in size. The note with it: gynecologic cancer cell panel viability, ATPlite luminescence, 48 h; series mostly up to 57.6 µM. Put shortly: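 ATPlite luminescence read-out of cell viability; IC50 from 11-point 1:3 titrations, 57.5 uM to 0.977 nM, 48 h compound exposure at 37 C, 5% CO2. Cells seeded at 1,000/well 16 h before dosing.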

Results filed as inconclusive are left out. Entries that show only a call come without a potency. Active and inactive are the calls of the source. Calls follow the shape of the dose curve; as a rule, active = well fitted cell-killing curve with a large enough effect; inconclusive = small, poorly fitted or top-dose-only effect, or effect the other way; inactive = no such curve, though single readings can be large or run the other way.
Potency is read from the fitted curve at half-maximal effect.

For the molecule `Cc1sc2c(c1C)C(c1ccc(Cl)cc1)=NC(CC(=O)OC(C)(C)C)c1nnc(C)n1-2` (stereo unspecified), the Potency result was “inactive”. The same measure for `CCC(=O)O[C@H]1CC[C@H]2[C@@H]3CCC4=CC(=O)CC[C@]4(C)[C@H]3CC[C@]12C`: “inactive”; for `C/C=C(/C)C(=O)O[C@H]1C(C)=C2[C@H]([C@@H]1OC(=O)CCCCCCC)[C@@](C)(OC(C)=O)C[C@H](OC(=O)CCC)[C@@]1(O)[C@H]2OC(=O)[C@@]1(C)O`: 21.7 µM (active). Regarding `CCN1CCN(C(=O)Cc2ccc(Nc3ncc(F)c(Nc4ccc(C(=O)Nc5ccccc5Cl)cc4)n3)cc2)CC1`, the Potency result was “inactive”.

Take `C[C@]12CC[C@H]3[C@@H](CCC4=CC(=O)CC[C@@H]43)[C@@H]1CC[C@@H]2OC(=O)CCc1ccccc1`: the Potency result is “inactive”. The same measure for `CCNC(=O)C[C@@H]1N=C(c2ccc(Cl)cc2)c2cc(OC)ccc2-n2c(C)nnc21`: “inactive”.
